The results in this text go back to PubChem BioAssay.

Records with an inconclusive call do not appear. Activity calls are given as the source filed them.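 The calls were made as follows, unless noted: active = efflux inhibition above 0.42, the validation set average plus 4 SD; inconclusive = no clear call, values can overlap the other calls; inactive = the rest.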

Assay [1] in a line: yeast TOR pathway RPL19A-GFP modulators, primary screen, cell-based, S. cerevisiae, multiplex flow cytometry (AID 1862; in the data active = percent of DMSO control GFP below about 86%;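 also: lower values mimic rapamycin by blocking the RPL19A rise seen in DMSO cells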). Particulars: S. cerevisiae RPL19A-GFP strain, flow cytometry fluorescence, 3 h; at 10 µM; stronger effect = lower value. Background: A flow cytometer gives signals particle by particle.
Assay [2] is described as follows: modulators of MEP2-GFP levels in yeast, primary screen, S. cerevisiae, multiplex flow cytometry (AID 1867;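 active = GFP response, as percent of the DMSO control, above the screen-wide mean plus 3 SD, about 139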;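 also: median GFP channel fluorescence of barcode-gated MEP2-GFP cells measured by flow cytometry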). Particulars: S. cerevisiae MEP2-GFP strain, 3 h, at 10 µM, stronger effect = higher value, 100% means same as DMSO wells.
Assay [3] is described as follows: modulators of CIT2-GFP expression in yeast, primary screen, S. cerevisiae, GFP fusion, multiplex flow cytometry (AID 1870;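 active = percent response above a set limit, the screen-wide mean plus 3 SD, cut at about 130% in these data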;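 also: barcoded CIT2-GFP strain pooled with four other GFP strains with rapamycin as positive control; median GFP fluorescence per well over plate mean of DMSO wells so 100% = DMSO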). The settings on record: 3 h, at 10 µM, stronger effect = higher value.
Assay [4] can be described thus: modulators of LAP4-GFP expression in yeast, primary screen, S. cerevisiae, multiplex flow cytometry (AID 1873;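 active = GFP signal, as percent of the solvent control, above the screen mean plus 3 SD, about 149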). Particulars: 3 h, at 10 µM, stronger effect = higher value.
Assay [5] is described as follows: modulators of AGP1-GFP expression in yeast TOR pathway, primary screen, cell-based, multiplex flow cytometry, S. cerevisiae (AID 1887;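 active = GFP signal above the screen-wide mean plus 3 SD, that is over about 124.5% of the solvent control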;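 also: AGP1-GFP fusion strain of S. cerevisiae within a five-strain barcoded multiplex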). Particulars: 3 h, at 10 µM, stronger effect = higher value.
Assay [6] can be described thus: inhibitors of CD8+ T cell-vesicle binding, pilot screen, LFA-1/ICAM-1 modulator project, MLPCN validation set, flow cytometry (AID 2523;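 active = response below a set limit, under 55% cells CD8-positive and vesicle-bound, and CD8 cells' 90th-percentile brightness under 279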;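 as to vesicle binding response: mean PE anti-B7-1 fluorescence of CD8+ cells relative to row control; 100% = QL9-loaded vesicles with DMSO vehicle in the same plate row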). Particulars: 2C mouse CD8+ T cells, at 7 µM, stronger effect = lower value; double positive events: measured here: CD8+/vesicle+ event percentage.
Assay [7] deals with Integrin beta-1 (Homo sapiens) + Integrin alpha-4 (Homo sapiens) (UniProt P13612+P05556). Briefly: inhibition of HUTS-21 binding to VLA-4, pilot screen, VLA-4 allosteric modulator project, U937 cells, HUTS-21 mAb, flow cytometry, validation set (AID 2674;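 active = inhibition above 50%, about 3 SD of the validation set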;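 also: antibody binding induced by the VLA-4 ligand LDV present at three times its Kd; 0% = LDV ligand with antibody and no compound and 100% = antibody without LDV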). The settings on record: HUTS-21 LIBS mAb binding, at 6.7 µM, stronger effect = higher value, binding induced by LDV ligand.
Integrin beta-1 (Homo sapiens) + Integrin alpha-4 (Homo sapiens), sequence (P05556 whole entry, looked up): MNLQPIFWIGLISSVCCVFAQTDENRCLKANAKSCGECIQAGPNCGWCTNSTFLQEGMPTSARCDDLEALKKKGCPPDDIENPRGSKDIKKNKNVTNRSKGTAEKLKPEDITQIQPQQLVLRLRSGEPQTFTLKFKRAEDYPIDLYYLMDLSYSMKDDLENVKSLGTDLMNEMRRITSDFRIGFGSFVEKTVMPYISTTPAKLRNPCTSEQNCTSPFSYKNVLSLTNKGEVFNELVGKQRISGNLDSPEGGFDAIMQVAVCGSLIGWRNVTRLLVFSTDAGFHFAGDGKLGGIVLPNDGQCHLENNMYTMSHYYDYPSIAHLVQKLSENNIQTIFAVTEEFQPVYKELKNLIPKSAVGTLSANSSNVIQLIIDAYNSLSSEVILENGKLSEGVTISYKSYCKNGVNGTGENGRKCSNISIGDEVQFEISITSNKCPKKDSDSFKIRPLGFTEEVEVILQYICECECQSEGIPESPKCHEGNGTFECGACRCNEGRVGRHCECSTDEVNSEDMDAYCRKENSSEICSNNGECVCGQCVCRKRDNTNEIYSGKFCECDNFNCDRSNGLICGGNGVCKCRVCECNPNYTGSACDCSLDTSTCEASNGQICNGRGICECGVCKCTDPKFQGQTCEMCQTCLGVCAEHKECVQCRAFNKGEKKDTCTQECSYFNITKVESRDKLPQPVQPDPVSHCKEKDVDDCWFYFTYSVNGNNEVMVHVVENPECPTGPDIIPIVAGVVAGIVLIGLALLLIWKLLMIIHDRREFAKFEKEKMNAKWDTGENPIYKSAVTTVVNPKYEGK
Integrin beta-1 (Homo sapiens) + Integrin alpha-4 (Homo sapiens), sequence (P13612 whole entry, looked up): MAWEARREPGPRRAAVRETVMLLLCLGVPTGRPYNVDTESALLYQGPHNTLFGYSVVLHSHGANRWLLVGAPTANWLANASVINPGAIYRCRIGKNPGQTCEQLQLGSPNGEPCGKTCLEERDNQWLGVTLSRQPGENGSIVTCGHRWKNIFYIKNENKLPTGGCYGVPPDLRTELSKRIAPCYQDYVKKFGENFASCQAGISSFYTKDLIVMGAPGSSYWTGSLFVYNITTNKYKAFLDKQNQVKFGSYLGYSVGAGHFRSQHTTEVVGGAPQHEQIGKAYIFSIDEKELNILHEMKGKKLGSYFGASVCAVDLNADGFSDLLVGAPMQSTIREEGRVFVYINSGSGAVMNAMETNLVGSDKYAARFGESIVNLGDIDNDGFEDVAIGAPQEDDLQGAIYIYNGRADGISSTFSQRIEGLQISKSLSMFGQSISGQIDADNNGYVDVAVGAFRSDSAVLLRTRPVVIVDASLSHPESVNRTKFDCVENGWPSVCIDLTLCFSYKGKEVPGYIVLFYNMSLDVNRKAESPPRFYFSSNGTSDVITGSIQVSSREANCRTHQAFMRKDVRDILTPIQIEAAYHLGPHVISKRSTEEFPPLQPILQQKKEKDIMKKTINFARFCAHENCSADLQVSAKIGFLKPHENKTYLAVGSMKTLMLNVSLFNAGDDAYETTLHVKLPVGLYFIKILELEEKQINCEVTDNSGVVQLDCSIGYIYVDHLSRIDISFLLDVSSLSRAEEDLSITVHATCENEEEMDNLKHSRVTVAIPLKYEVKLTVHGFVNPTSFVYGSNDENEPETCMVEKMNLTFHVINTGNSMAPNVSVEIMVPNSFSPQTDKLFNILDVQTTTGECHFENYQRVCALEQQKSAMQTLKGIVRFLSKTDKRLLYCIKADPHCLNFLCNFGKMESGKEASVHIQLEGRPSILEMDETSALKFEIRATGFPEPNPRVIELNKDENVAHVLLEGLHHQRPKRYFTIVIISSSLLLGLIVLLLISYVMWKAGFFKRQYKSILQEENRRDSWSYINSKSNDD
Assay [8] is described as follows: superoxide lowering in aged yeast cells, pilot screen, validation compound set (AID 2706;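 active = superoxide response below 65% of plate, a cut near 3 SD across the whole screen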;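 also: yeast exposed to compound for one week at 30 degrees C before staining; 100% = mean of all compound wells on the same plate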). The settings on record: S. cerevisiae aging, superoxide DHE fluorescence; at 10 µM; stronger effect = lower value.
Assay [9] deals with Beta-adrenergic receptor kinase 1 (Homo sapiens) (UniProt P25098). Description: GRK2 binders displacing RNA aptamer, biochemical, validation, human GRK2, bead flow cytometry (AID 488806;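 active = aptamer binding inhibition above 30%, about 3 SD of noise from non-fluorescent compounds; inactive = inhibition at or below 30%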). The settings on record: bead-bound GRK2, FAM-aptamer displacement, at 10 µM, stronger effect = higher value.
Beta-adrenergic receptor kinase 1 (Homo sapiens), sequence (P25098 whole entry, looked up): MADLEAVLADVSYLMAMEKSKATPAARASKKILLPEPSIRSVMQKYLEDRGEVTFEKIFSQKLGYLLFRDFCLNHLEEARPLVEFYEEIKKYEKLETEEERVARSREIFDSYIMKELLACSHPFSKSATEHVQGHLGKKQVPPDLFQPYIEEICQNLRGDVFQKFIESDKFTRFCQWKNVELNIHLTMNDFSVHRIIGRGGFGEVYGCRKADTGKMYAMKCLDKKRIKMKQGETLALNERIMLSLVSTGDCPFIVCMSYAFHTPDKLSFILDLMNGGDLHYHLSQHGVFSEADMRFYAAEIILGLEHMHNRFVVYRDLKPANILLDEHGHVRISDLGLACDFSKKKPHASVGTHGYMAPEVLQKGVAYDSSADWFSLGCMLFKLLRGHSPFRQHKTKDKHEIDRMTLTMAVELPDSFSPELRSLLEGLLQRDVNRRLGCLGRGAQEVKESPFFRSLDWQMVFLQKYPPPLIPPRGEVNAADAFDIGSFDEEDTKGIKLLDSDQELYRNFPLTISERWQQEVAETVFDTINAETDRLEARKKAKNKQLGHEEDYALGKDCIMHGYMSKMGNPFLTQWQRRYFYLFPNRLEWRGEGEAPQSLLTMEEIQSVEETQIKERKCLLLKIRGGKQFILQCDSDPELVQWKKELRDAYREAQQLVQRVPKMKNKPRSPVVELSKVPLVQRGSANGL
Assay [10] has as its target Beta-2 adrenergic receptor (Homo sapiens) (UniProt P07550). Description: beta2AR agonists driving receptor internalization, pilot screen, cell-based, FAP fluorogen, flow cytometry, validation set (AID 504459;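 active = percent response above 42, roughly 3 SD of non-fluorescent test compounds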;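 also: agonist-driven loss of surface beta2AR via internalization measured by FAP dye flow cytometry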). Particulars: Am2.2-beta2AR cells, FAP surface receptor flow cytometry; at 10 µM; stronger effect = higher value.
Assay [11] has as its target AP-2 complex subunit beta (Homo sapiens) (UniProt P63010). Briefly: inhibitors of arrestin peptide binding to AP2, pilot screen, biochemical, validation set, GST-AP2 beads, flow cytometry (AID 504541;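 active = inhibition above 54%, about 3 SD of non-fluorescent compounds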;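 also: AP2 carries R879A mutation and is captured from E. coli lysate; bead-bound FITC arrestin peptide fluorescence measuring arrestin peptide binding to AP2; 0% = DMSO wells and 100% = excess unlabeled arrestin peptide control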). The settings on record: FITC arrestin peptide, at 10 µM, stronger effect = higher value, AP2 beta2 appendage fragment, R879A mutant.
Assay [12] in a line: yeast V-ATPase proton transport modulators, S. cerevisiae, pHLuorin, HTS validation (AID 504600; in the data active = response above about 15%;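 also: plate controls were DMSO for no effect and reference compound for full effect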). The settings on record: S. cerevisiae pHLuorin cytosolic pH, at 10 µM, stronger effect = higher value.
Assay [13] relates to anti-desmoglein-3 scFv antibody binding to human DSG3. Description: inhibitors of anti-DSG3 scFv binding to DSG3, pilot screen, biochemical, validation compound set, bead-based, flow cytometry (AID 588368;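 active = binding below the plate cutoff, the plate median minus 3 SD, with a reading above zero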;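 also: signal is the median channel fluorescence of bead-bound GFP antibody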). The settings on record: Protein G beads, DSG3-Fc, scFv-GFP binding, at 10 µM, stronger effect = lower value.
Assay [14] can be described thus: inhibitors of fungal efflux pumps CDR1, CDR2, MDR1, pilot screen, validation compound set, multiplex, phenotypic (AID 588506).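 Also: Nile Red retained in cells so higher fluorescence means more efflux inhibition; 0 = negative control wells and 1 = enniatin B 25 µM full block.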 The settings on record: S. cerevisiae pump-expressing triplex, Nile Red efflux flow cytometry; at 10 µM; stronger effect = higher value; the pumps come from Candida albicans.
The target of assay [15] is ATP-binding cassette sub-family B member 6 (Homo sapiens) (UniProt Q9NP58). Briefly: ABCB6 transporter inhibitors, pilot screen, K562-ABCB6 cells, flow cytometry, validation set (AID 588550;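 active = inhibition above the screen-wide mean plus 3 SD, about 51%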;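 also: 0% = DMSO wells and 100% = benzethonium chloride 70 µM positive control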). Particulars: K562-ABCB6 porphyrin accumulation, 1 h, at 10 µM, stronger effect = higher value.
ATP-binding cassette sub-family B member 6 (Homo sapiens), sequence (Q9NP58 whole entry, looked up): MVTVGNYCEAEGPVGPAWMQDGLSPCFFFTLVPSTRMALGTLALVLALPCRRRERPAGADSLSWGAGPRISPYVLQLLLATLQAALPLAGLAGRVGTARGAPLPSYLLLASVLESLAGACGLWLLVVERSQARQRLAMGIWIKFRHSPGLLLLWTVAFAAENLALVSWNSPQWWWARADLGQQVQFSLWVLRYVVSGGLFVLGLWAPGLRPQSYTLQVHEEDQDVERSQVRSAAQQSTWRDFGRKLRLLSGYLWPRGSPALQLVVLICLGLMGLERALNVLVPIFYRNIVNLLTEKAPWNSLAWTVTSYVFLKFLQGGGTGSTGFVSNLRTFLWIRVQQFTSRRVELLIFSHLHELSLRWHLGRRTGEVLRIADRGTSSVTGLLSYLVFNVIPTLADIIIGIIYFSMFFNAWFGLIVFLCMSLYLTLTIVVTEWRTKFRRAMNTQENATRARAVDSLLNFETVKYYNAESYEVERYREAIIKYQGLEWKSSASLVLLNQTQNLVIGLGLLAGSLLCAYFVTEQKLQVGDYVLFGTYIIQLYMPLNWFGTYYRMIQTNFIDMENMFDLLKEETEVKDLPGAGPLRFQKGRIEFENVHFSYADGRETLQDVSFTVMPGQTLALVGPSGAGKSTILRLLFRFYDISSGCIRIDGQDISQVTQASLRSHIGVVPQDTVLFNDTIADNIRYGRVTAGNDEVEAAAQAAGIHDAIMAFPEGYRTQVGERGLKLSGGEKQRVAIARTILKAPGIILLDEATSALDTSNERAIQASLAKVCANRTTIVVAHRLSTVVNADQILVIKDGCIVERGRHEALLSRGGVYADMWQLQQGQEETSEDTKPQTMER
Assay [16] is described as follows: promoters of myeloid differentiation in arrested cells, primary screen, cell-based, GFP/MAC1 double positive, flow cytometry, validation set (AID 588685;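 active = differentiation response of at least 50%, scaled between solvent and reference control, from cells with both markers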;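 also: compound exposure lasts four days before antibody staining and flow analysis; 0% = DMSO wells and 100% = 5 µM fulvestrant positive control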). The settings on record: ER-HoxA9 marrow cells, stronger effect = higher value, normalized: vehicle 0, fulvestrant 100.

Beta-2 adrenergic receptor (Homo sapiens), sequence (P07550 whole entry, looked up): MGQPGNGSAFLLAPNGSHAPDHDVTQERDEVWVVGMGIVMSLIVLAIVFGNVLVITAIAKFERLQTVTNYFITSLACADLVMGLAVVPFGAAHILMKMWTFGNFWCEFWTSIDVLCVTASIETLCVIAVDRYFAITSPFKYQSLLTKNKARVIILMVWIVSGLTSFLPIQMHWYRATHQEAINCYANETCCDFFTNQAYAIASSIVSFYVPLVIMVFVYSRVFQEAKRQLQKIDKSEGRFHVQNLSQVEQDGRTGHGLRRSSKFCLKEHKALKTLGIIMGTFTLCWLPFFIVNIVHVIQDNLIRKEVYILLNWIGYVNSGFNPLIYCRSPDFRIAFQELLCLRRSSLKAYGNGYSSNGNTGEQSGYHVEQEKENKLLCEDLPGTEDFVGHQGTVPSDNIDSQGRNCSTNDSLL
AP-2 complex subunit beta (Homo sapiens), sequence (P63010 whole entry, looked up, the tested form may be a part, one chain of several): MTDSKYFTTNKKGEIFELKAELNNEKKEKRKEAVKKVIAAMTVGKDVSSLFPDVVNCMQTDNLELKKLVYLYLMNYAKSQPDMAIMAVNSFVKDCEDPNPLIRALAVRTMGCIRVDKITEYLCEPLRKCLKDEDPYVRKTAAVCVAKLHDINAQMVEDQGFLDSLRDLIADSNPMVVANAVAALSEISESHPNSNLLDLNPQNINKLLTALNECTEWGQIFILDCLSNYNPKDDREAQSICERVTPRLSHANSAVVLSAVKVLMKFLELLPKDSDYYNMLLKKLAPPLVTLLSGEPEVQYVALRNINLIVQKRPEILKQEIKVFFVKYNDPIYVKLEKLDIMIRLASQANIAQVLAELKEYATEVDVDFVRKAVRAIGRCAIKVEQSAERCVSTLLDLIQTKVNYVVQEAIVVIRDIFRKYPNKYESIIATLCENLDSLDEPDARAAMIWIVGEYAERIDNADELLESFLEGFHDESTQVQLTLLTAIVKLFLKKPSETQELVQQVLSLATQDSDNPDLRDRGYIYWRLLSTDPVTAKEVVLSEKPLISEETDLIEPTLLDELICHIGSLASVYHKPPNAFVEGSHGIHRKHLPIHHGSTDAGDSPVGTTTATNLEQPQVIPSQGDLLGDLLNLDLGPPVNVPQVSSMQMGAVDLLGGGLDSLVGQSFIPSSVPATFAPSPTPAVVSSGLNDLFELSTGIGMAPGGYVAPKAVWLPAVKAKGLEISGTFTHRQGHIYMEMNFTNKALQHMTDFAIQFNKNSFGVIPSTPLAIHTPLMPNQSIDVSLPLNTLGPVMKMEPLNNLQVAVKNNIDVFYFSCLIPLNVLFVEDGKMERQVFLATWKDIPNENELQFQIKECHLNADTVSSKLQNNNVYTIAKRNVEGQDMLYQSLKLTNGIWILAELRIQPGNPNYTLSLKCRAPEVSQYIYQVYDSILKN

By inhibition is commonly meant the drop in the measured response relative to a control, in per cent. As to `O=C(Nc1ccc(F)c([N+](=O)[O-])c1)c1ccc2c(c1)OCCO2`, the percent of DMSO control GFP in [1] was 106% (inactive). In addition, the GFP response vs DMSO in assay [2] was 103% (inactive); in [4], 108% (inactive). For the same compound, in assay [3], the percent response of DMSO control is 104% (inactive). In addition, the GFP response, % of DMSO in assay [5] was 100% (inactive). For the same compound, the double positive events in [6] was 63%. The vesicle binding response in [6] is 5830% (inactive). Moreover, the inhibition in assay [7] was -1.49% (inactive); in [11] it was -13.5% (inactive); in [15] it was 15% (inactive). Moreover, the superoxide response (% of plate) in [8] was 94% (inactive). The aptamer binding inhibition in [9] was 2% (inactive). Further, the response was 1.51% (inactive) in assay [10] and 3.69% (inactive) in assay [12]. Moreover, the binding (% of control) in assay [13] was 92.4% (inactive). For the same compound, in [14], the efflux inhibition (fraction of control) was -0.01 (inactive). In assay [16], the differentiation response was 5.13% (inactive).

`CCOC(=O)[C@H]1O[C@@H]1C(=O)N[C@@H](CC(C)C)C(=O)NCCC(C)C`: the percent of DMSO control GFP in assay [1] is 91.1% (inactive). The GFP response vs DMSO in assay [2] is 135% (inactive); in assay [4], 82.5% (inactive). Besides, the percent response of DMSO control in assay [3] is 97.9% (inactive). In addition, the GFP response, % of DMSO in assay [5] is 91.7% (inactive). In assay [6], this compound yielded a double positive events of 55.3%. Besides, in assay [6], the vesicle binding response is 224% (inactive). The inhibition is 6.46% (inactive) in assay [7], -3.19% (inactive) in assay [11] and 7% (inactive) in [15]. Moreover, the superoxide response (% of plate) in [8] is 97% (inactive). Further, the aptamer binding inhibition in assay [9] was 3% (inactive). Moreover, the response in assay [10] is -8.75% (inactive); in [12] it was 6.36% (inactive). In [13], the binding (% of control) was 106% (inactive). Also, in [14], the efflux inhibition (fraction of control) was 0.05 (inactive). In addition, the differentiation response in assay [16] was 0.82% (inactive).

`CC(=O)C1=C(O)C(=O)OC1c1ccc(C)cc1` (stereo not given): the percent of DMSO control GFP in assay [1] is 97.1% (inactive). Moreover, the figures for the GFP response vs DMSO in [2] and in [4] were 119% (inactive) and 132% (inactive), respectively. For the same compound, the percent response of DMSO control in assay [3] was 91% (inactive). Also, the GFP response, % of DMSO in [5] is 106% (inactive). In assay [6], this compound yielded a double positive events of 61%. In addition, the vesicle binding response in [6] was 147% (inactive). Also, the inhibition in [7] is 17.3% (inactive); in assay [11], 21.9% (inactive); in assay [15], 7% (inactive). In addition, the superoxide response (% of plate) in assay [8] was 103% (inactive). The aptamer binding inhibition in assay [9] was 2% (inactive). The values for the response in assay [10] and in [12] were -1.67% (inactive) and -0.38% (inactive), respectively. Besides, the binding (% of control) in [13] was 101% (inactive). Moreover, the efflux inhibition (fraction of control) in [14] was -0.06 (inactive). Further, the differentiation response in assay [16] was 5.6% (inactive).

As for `O=C(/C=C/c1ccco1)Nc1ccccc1C(=O)O`, the percent of DMSO control GFP in [1] was 98.1% (inactive). For the same compound, the results for the GFP response vs DMSO in assay [2] and in assay [4] were 105% (inactive) and 94.8% (inactive), respectively. In assay [3], the percent response of DMSO control is 107% (inactive). Further, the GFP response, % of DMSO in [5] was 109% (inactive). Besides, the double positive events in assay [6] was 65.9%. The vesicle binding response in [6] is 205% (inactive). For the same compound, the inhibition in [7] was -31.9% (inactive); in [11], -15.5% (inactive); in assay [15], -11% (inactive). Further, the superoxide response (% of plate) in assay [8] was 124% (inactive). The aptamer binding inhibition in [9] was 11% (inactive). The response in assay [10] is 5.64% (inactive); in [12], 3.27% (inactive). The binding (% of control) in assay [13] was 105% (inactive). The efflux inhibition (fraction of control) in assay [14] was -0.3 (inactive). Also, the differentiation response in [16] was 23.2% (inactive).

In the case of `CCOc1ccc(CC2CCC(=O)NC2=O)cc1` (stereo not given), the percent of DMSO control GFP in assay [1] is 103% (inactive). Besides, the values for the GFP response vs DMSO in assay [2] and in assay [4] were 102% (inactive) and 110% (inactive), respectively. Moreover, the percent response of DMSO control in [3] was 104% (inactive). The GFP response, % of DMSO in [5] was 115% (inactive). Further, the double positive events in [6] is 64%. For the same compound, the vesicle binding response in assay [6] was 156% (inactive). Also, the values for the inhibition in assay [7], in assay [11] and in assay [15] were -3.67% (inactive), 12.5% (inactive) and 9% (inactive), respectively. Also, in [8], the superoxide response (% of plate) was 105% (inactive). Moreover, in [9], the aptamer binding inhibition was 6% (inactive). In addition, the results for the response in assay [10] and in assay [12] were -15.9% (inactive) and -1.14% (inactive), respectively. In addition, in [13], the binding (% of control) is 95.7% (inactive). In [14], the efflux inhibition (fraction of control) is 0 (inactive). Besides, the differentiation response in assay [16] was 20.6% (inactive).
